Compound activity (PubChem BioAssay)
Rows were chosen to be rich in hits. Some 2.9% of all compounds tested hit in one or more screens of this group.
A549 tox: Nrf2 qHTS screen for inhibitors: counterscreen for cytotoxicity; A549 ARE-Fluc cells, CellTiter-Fluor viability, 18-24 h; Potency, µM (titrated, usually from 46 µM), for inactives: at the top dose activity change, negative = cytotoxicity, actives largely listed as inhibitors; actives 0.16% (n = 390,000); AID 504648, 2011; note: % is set by controls: 0 for no effect and ±100 for the full control effect
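A549 ARE_Fluc cells in 5% FBS OPTI-MEM were exposed to compounds in concentration-response for 18-24 h at 37 deg C. Viability was read by CellTiter-Fluor fluorescence (Ex 405/Em 525) after 30 min, before the luciferase read.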
Nrf2 inh: Nrf2 qHTS screen for inhibitors. A549 ARE-Fluc reporter, luciferase luminescence, 18-24 h. Potency, µM (titrated, usually from 46 µM), for the others: at the highest dose activity change, negative = inhibition, actives largely listed as inhibitors. actives 2.1% (n = 360,000); note: % is set by controls: 0 for no effect and ±100 for the full control effect; nearly all actives have a fitted effect of over 60% in size
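Cells were seeded and rested 2 h, then exposed to compounds for 18-24 h. CellTiter-Fluor was read first as a viability measure. BugLite was added 15 min before the final luminescent read of ARE-luciferase activity in A549 cells.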
S2 tox: Viability Counterscreen for Primary qHTS for Inhibitors of ATXN expression; S2 cells (HEK-293 line with an ATXN2-luciferase reporter) viability, CellTiter-Fluor protease fluorescence, 24 h; actives 0.49% (n = 400,000); Potency, µM (top dose mostly 56.7 µM), hits mostly cytotoxic; note: nearly all actives have a fitted effect of over 40% in size
ATXN2 expr inh: Primary qHTS for Inhibitors of ATXN expression; Potency, µM (top dose mostly 57 µM), for inactives: at the top dose activity change, negative = inhibition, actives largely listed as inhibitors; AID 1745845, 2022; actives 0.72% (n = 360,000); HEK-293 ATXN2-luciferase reporter, luminescence, 24 h; note: % is set by controls: 0 for no effect and ±100 for the full control effect; nearly all actives have a fitted effect of over 55% in size
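ATXN2-luciferase reporter cells (luciferase flanked by upstream and downstream ATXN2 gene portions) were treated 24 h at 37 °C with compounds at up to 57 uM. SteadyGlo luminescence gave expression; GF-AFC fluorescence gave viability.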
Nrf2 ARE act: qHTS of Nrf2 Activators. AREc32 ARE-luciferase reporter (MCF7-derived line), luminescence, 24 h. Potency, µM (top dose mostly 46.1 µM), inactives show at the top dose activation, most hits filed as activators. actives 0.31% (n = 410,000). AID 624171, 2012; note: % of control where 0% means no effect; nearly all actives have a fitted effect of over 65% in size
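Quantitative high-throughput format: AREc32 reporter cells, 1000 per well, received compound by pin transfer and were incubated 24 hr at 37 deg C, 5% CO2, before Steady-Glo luminescence detection.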
* = called active by the depositor; i = inactive; ? = inconclusive; . = no result shown; ! = not confirmed by another sample; [ ] = another dose, or the depositor's remark. Calls come from the whole dose curve; as a rule, active = well fitted curve in the direction sought with a large enough effect; inconclusive = small, poorly fitted or top-dose-only effect, or another doubt; inactive = no such curve, though single readings can be large; an effect the other way counts as inactive or inconclusive. Potency is the fitted concentration of half-maximal effect.

SMILES	A549 tox	Nrf2 inh	S2 tox	ATXN2 expr inh	Nrf2 ARE act
Cc1nc(SCc2ccccc2)c2ccsc2n1	-1.1%	-23.5%	.	-31.1%	?
CN(C)CCCN(C(=O)c1ccco1)c1nc2ccc(Br)cc2s1	-4.5%	-26.0%	?	25.1µM*	-0.4%
CCNC(=O)C1CCCN(C(=O)c2ccc(OC(F)F)cc2)CC1 (stereo not drawn)	.	.	i	-4.7%	0.3%[9.22 µM]
COc1ccc(C(NC(C)=O)c2ccc3cccnc3c2O)c(OC)c1 (stereo not drawn)	?	.	?	1.78µM*	3.4%
Cc1ccc(C(=O)c2cnc3cc4c(cc3c2S(=O)(=O)c2ccccc2)OCCO4)cc1	2.7%	?	i	5.2%	12.6µM*
Fc1cc(-c2cccc3ncc(-c4cnn(C5CCNCC5)c4)nc23)cc(F)c1CN1CCOCC1	.	.	.	24.3µM*	.
O=C(O)c1ccc(S(=O)(=O)/N=C2\C=C(Nc3ccccc3F)C(=O)c3ccccc32)cc1	-6.8%	2.2%	7.94µM*	7.94µM*	-3.8%
CSC1=N/C(=C\c2cccnc2)C(=O)N1c1ccccc1	7.1%	5.1%	?	-6.6%	2.8%
COc1ccc(/C=C/CN2CCC(C(=O)NC(c3ccc(F)cc3)c3ccc4ccccc4n3)CC2)cc1 (stereo not drawn)	.	.	35.5µM*	?	-2.9%
COc1ccc(NC(C)=O)cc1NC(C)C(=O)Nc1cccc(S(=O)(=O)N2CCOCC2)c1 (stereo not drawn)	-0.7%	-1.3%	?	.	0.2%
Cc1ccc2c(C(=O)N3CCN(c4ccccc4)CC3)cc(-c3cccnc3)nc2c1C	?	20.6µM*	i	-14.7%	2.1%
Cc1nc(SCC(=O)c2cc3ccccc3oc2=O)c(C#N)c(-c2ccccc2)c1C(=O)Nc1ccccc1	-12.5%	23.1µM*	i	-14.0%	0.2%
C[C@@H]1CC[C@]2(C(=O)O)CC[C@]3(C)C(=CCC4[C@]56CC[C@@](O)(OC5)C(C)(C)C6CC[C@]43C)C2[C@H]1C (stereo partly drawn)	-24.9%	14.6µM*	25.1µM*	?	0.5%
Cc1cc(C)cc(OCC(=O)NNC(=O)c2ccccn2)c1	-24.9%	10.3µM*	?	.	0.2%
COc1ccc(-c2c(C#N)c(SCC(=O)Nc3ccc(C)cc3)nc(C)c2C(=O)Nc2ccccc2)cc1	-1.1%	6.4%	?	3.4%	0.0%
O=C(Cc1cccc([N+](=O)[O-])c1)Nc1cccc(C(=O)N2CCCCC2)c1	-2.4%	?	i	-9.1%	-0.1%
Cc1ccc(NS(=O)(=O)c2cccc(C(=O)Nc3cccnc3)c2)c(C)c1	-8.8%	8.2µM*	i	-4.8%	2.8%
CC1=C(C(=O)OC2CCCCCC2)C(c2c(Cl)cccc2Cl)CC(=O)N1 (stereo not drawn)	-10.1%	20.6µM*	i	?	-2.6%
COc1ccc(N2C(=O)CSC23C(=O)N(CC(N)=O)c2ccccc23)cc1 (stereo not drawn)	6.5%	?	i	6.7%	-0.8%
CCOC(=O)c1ccc(NC(=O)COc2coc(CN3CCc4ccccc43)cc2=O)cc1	-2.3%	-2.7%	?	1.0%	-1.7%
OCCN1CCN(Cc2cc(Cl)c3cccnc3c2O)CC1	-19.1%	?	i	22.4µM*	0.0%
CCc1nc(N)c(C#N)c(-c2ccco2)c1C	-1.9%	-10.2%	i	2.1%	2.51µM*
O=C(Nc1ccc(OC(F)F)cc1)Nc1cccc(C(F)(F)F)c1	?	20.6µM*	?	?	0.1%
O=C(CSc1nnc(COc2ccc(Cl)cc2)o1)N(c1ccccc1)C1CCS(=O)(=O)C1 (stereo not drawn)	.	.	?	.	7.5%
C[n+]1ccccc1/C=C/c1ccc(F)c(F)c1	5.9%	-14.4%	i	-3.9%	0.2%[9.22 µM]
SMILES	A549 tox	Nrf2 inh	S2 tox	ATXN2 expr inh	Nrf2 ARE act
CCN1/C(=C/C=C/c2oc3ccc(-c4ccccc4)cc3[n+]2CC)Oc2ccc(-c3ccccc3)cc21	14.6µM*	5.8µM*	.	9.47µM*	-2.0%
CCN(CC)S(=O)(=O)c1ccc(C(=O)Nc2cccc(C)c2)cc1	-25.9%	?	i	26.7%	2.5%
O=c1c2c(nc3c(-c4cccc5ccccc45)c[nH]n13)CCC2	5.1%	-18.1%	i	-15.6%	-0.3%
CC(N=C1NS(=O)(=O)c2ccccc21)C(=O)Nc1ccc(F)cc1Cl (stereo not drawn)	-4.5%	-4.9%	.	.	0.0%
CC(=O)c1cccc(NC(=O)C2=CC(c3ccc4c(c3)OCO4)=NS(=O)(=O)N2C)c1	-10.4%	?	i	-21.2%	2.2%
CC(=O)c1c(C)[nH]c(C(=O)OCC(=O)NCC(C)C)c1C	-13.6%	10.3µM*	i	6.8%	2.2%
CS(=O)(=O)Nc1ccc(C(=O)CSc2nnc(C3CC3)n2C2CC2)cc1	1.7%	13.8%	i	5.7%	-0.5%
CC(=O)N/C(=C\c1ccccc1)C(=O)OCc1cccc(S(=O)(=O)N(C)C)c1	-3.8%	23.1µM*	i	-17.8%	2.5%
O=C(CCCN1C(=O)/C(=C\c2ccccc2)SC1=S)Nc1ccc(O)cc1	?	?	i	17.6%[11.3 µM]	2.5%
CCc1cc2c(-c3ccccc3)cc(=O)oc2cc1OC(C)C(C)=O (stereo not drawn)	0.4%	6.51µM*	i	?	6.0%
COCCOC(=O)C1=C(C)NC(C)=C(C(=O)OC(C)C)C1c1cccc([N+](=O)[O-])c1 (stereo not drawn)	-5.8%	-0.9%	?	?	3.4%
C[C@@H]1CN([C@@H](C)CO)S(=O)(=O)c2ccc(C#CC3CCCCC3)cc2O[C@@H]1CN(C)Cc1cccnc1	.	.	?	28.2µM*	-5.4%
CC1CC(C)CN(S(=O)(=O)c2ccc(C(=O)NCc3ccc4c(c3)OCO4)cc2)C1 (stereo not drawn)	1.3%	10.3µM*	i	-5.0%	0.3%
CCn1cc(CN2CCCC(C(=O)Nc3cccc(-c4cc5ccccc5[nH]4)c3)C2)c(C)n1 (stereo not drawn)	-17.7%	?	i	?	-2.4%
c1ccc(CSc2ncnc3sccc23)cc1	0.5%	9.1%	i	16.8%	11.2µM*
CSc1nn(Cc2ccc(C)cc2)c(N)c1S(=O)(=O)c1ccccc1	-1.5%	16.4µM*	i	-20.2%	0.6%
C[C@@]12CCC(=O)C=C1CC[C@H]1[C@H]3CC[C@](O)(C(=O)CO)[C@]3(C)CC(=O)[C@@H]12	.	.	i	.	.
CC(C)C(N)c1csc(NC(=O)Nc2cccc(C(F)(F)F)c2)n1 (stereo not drawn)	.	.	.	?	-2.7%
O=c1c(-c2ccco2)[n+]([O-])c2ccccc2n1OCc1c(F)cccc1F	0.8%	10.6%	i	-26.8%	0.708µM*
COc1cccc(-c2noc(-c3ccc(Cl)nc3)n2)c1	8.9%	?	i	33.6%	?
